In PubChem BioAssay AID1220 (Sanford-Burnham Center for Chemical Genomics, 2008):
About 1,300 (0.68%) of roughly 190,000 compounds were called active. Rule as the data show it: active = inhibition above about 50%; inactive = the rest. Only a selection was taken, and actives are over-represented in it overall.

These compounds were tested against Mannose-6-phosphate isomerase (Homo sapiens) (UniProt P34949) (assay: MPI inhibition at elevated mannose 6-phosphate – biochemical, fluorescence intensity, high mannose 6-phosphate, primary screen (AID 1220)). Settings: recombinant PMI enzyme, coupled fluorescence intensity; at 20 µM; stronger effect = higher value.
Mannose-6-phosphate isomerase (Homo sapiens), sequence (P34949 whole entry, looked up): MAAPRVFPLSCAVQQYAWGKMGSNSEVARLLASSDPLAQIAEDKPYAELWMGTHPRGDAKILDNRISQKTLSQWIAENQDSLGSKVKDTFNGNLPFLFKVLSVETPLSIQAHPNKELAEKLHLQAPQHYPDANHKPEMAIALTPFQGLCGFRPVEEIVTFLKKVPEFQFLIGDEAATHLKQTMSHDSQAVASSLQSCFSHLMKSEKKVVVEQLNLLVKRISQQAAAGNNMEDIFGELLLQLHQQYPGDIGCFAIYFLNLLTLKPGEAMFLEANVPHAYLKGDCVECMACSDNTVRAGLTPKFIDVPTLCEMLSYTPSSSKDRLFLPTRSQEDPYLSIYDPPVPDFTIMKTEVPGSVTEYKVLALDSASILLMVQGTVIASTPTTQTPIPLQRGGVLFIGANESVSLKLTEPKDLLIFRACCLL

SMILES | inhibition
COc1ccc(N=Cc2cccc(C)c2O)cc1Cl | 7.9% (inactive)
O=c1cc(Nc2ccc3c(c2)OCCO3)[nH]c(=O)n1-c1ccc(Cl)cc1 | 8% (inactive)
COc1ccccc1/C=N/Nc1nncc2ccccc12 | -1.9% (inactive)
CC(C(=O)OCC(=O)Nc1ccc(S(=O)(=O)N2CCCCC2)cc1)N1C(=O)c2ccccc2C1=O (stereo not given) | 7.2% (inactive)
CCCC(=O)Nc1ccccc1N1CCN(C(=O)C(C)C)CC1 | -0.1% (inactive)
CCOC(=O)N1CCC(NC(=O)c2ccc3c(c2)N(Cc2ccccc2)CCS3)CC1 | 13.2% (inactive)
Cc1nc2c(c(=O)n1CCC1=CCCCC1)c1nc3ccccc3nc1n2/N=C/c1ccco1 | 15.8% (inactive)
CCOC(=O)c1nn(-c2ccc(C)cc2)cc1O | 1.2% (inactive)
CC1CCCCC1NC(=O)CO/N=C/c1ccccc1OC(F)F (stereo not given) | 5.8% (inactive)
O=C(NCc1ccccc1)C1=C[C@H](c2ccc3c(c2)OCO3)C[C@H](OCCCCO)O1 | 64.5% (active)
COc1ccc(C(=O)CSc2nnc(CNC(=O)c3ccc(OC)cc3)n2C)cc1 | -5.4% (inactive)
Cn1c(=S)n(/N=C/c2ccc3c(c2)OCO3)c2ccccc21 | -3.6% (inactive)
CCN1CCN(C(=O)Nc2ccc(OC)cc2OC)CC1 | 34.3% (inactive)
CCCn1c(SCc2ccccn2)nc2c1c(=O)n(C)c(=O)n2C | 4.6% (inactive)
COC(=O)c1ccc(CC(=O)c2ccc(O)cc2O)o1 | -59.1% (inactive)
COc1cccc(CNC(=O)c2nnn(-c3ccc(OC(F)(F)F)cc3)c2N)c1 | -5.4% (inactive)
Oc1ccc(CN2CCCCC2)c2cccnc12 | 50.5% (active)
Cc1cccc(OCC(=O)O/N=C(\N)Cc2cccs2)c1 | 0% (inactive)
COc1cc(Br)c(S(=O)(=O)Nc2c(C)n(C)n(-c3ccccc3)c2=O)cc1OC | -1.6% (inactive)
CCN(CC)C(=O)c1cn(CC)c(=O)c2cc(OC)c(OC)cc12 | -0.2% (inactive)
Cc1cc(=O)n(CCCO)c(O)c1C#N | 37.6% (inactive)
CCOc1cc(N2CCOCC2)c(OCC)cc1NC1=NCCCCC1 | 50.1% (active)
COc1cnc(-c2ccccn2)nc1Oc1ccccc1 | 12.7% (inactive)

SMILES | inhibition
COC(=O)c1ccc(-c2sc3nc(N4CCOCC4)c4c(c3c2N)CCCC4)o1 | 20.1% (inactive)
O=C1NC2=C(CCc3ccccc32)C(c2ccccc2)N1 (stereo not given) | 2.3% (inactive)
O=C(O)c1cccc(NC2=C(Cl)C(=O)c3ccccc3C2=O)c1 | 39.9% (inactive)
Cc1ccc([C@H]2C(C#N)=C(N)Oc3cc(C)oc(=O)c32)o1 | -11.4% (inactive)
CCOC(=O)C(C)Oc1cccc2c(=O)n(CC(=O)Nc3ccc(OCC)cc3)ccc12 (stereo not given) | 7.6% (inactive)
O=C1C=C(Nc2ccc(Cl)cc2)CC(c2ccco2)C1 (stereo not given) | 5.8% (inactive)
O=C1C=CC(=O)C(C2=C3C(=O)N(CCc4ccccc4)CC(=O)N3CCC2)=C1 | 50.6% (active)
COc1ccc(O[C@H]2C=C[C@@H](c3ccccc3)O[C@@H]2COC(=O)CC/C(C)=N/OC[C@@H](O)COCc2ccco2)cc1 | 19.3% (inactive)
COc1cc(-c2cc(N)n(S(=O)(=O)c3ccccc3)n2)cc(OC)c1OC | -2.1% (inactive)
CCOC(=O)c1c(/N=C/c2cccc(C)c2O)sc2c1CCN(C)C2 | -2.3% (inactive)
COc1ccc(/C=C/C(=O)c2ccc(OC)cc2OC)cc1 | 2.1% (inactive)
N#C/C(=C1\C(=O)Nc2c(Cl)cc(Cl)cc21)c1nnc2n1CCCCC2 | 51% (active)
O=C(c1ccc(C(F)(F)F)cc1)N1CCC(=O)N(C(COCc2ccccc2)Cc2ccccc2)CC1 (stereo not given) | -5.1% (inactive)
Cc1ccc(NC(=S)NN(C)c2cc(C)nc(C)n2)cc1 | -11% (inactive)
O=C(Nc1nc(-c2cccs2)cs1)c1ccco1 | 12.4% (inactive)
Cc1ccc2cccc(NC3OC(=O)c4ccccc43)c2n1 (stereo not given) | 59.9% (active)
Cc1nn(-c2ccccc2)c(C)c1/C=C/C(=O)OCC(=O)NC1CCS(=O)(=O)C1 (stereo not given) | -6.3% (inactive)
COc1cc(/C=N/NC(=O)C(Cc2c[nH]c3ccccc23)NC(=O)OCC(C)C)cc([N+](=O)[O-])c1O (stereo not given) | 6.2% (inactive)
CCOC(=O)c1c(C)oc2c1c1c(c3ccccc32)OCN(Cc2cccnc2)C1 | 67.3% (active)
COc1cc(Cl)cc2c1Sc1ccccc1/C2=C/CCN(C)C | -9.3% (inactive)
O=C(CCCCCn1c(=O)[nH]c2ccccc2c1=O)N1CCN(Cc2ccc3c(c2)OCO3)CC1 | -4% (inactive)
O=C(O)C1Sc2[nH]c(=O)sc2C2c3cc(Cl)ccc3OC(=O)C12 (stereo not given) | 63.5% (active)
N#Cc1c(N2CCCCC2)nc(N2CCCCC2)c2c1CCN(Cc1ccccc1)C2 | 8% (inactive)

SMILES | inhibition
Oc1c(CN2CCc3ccccc3C2)cc(Cl)c2cccnc12 | 48.3% (inactive)
N#CC1=C(N)Oc2cc3ccccc3cc2C1c1cccs1 (stereo not given) | 7.9% (inactive)
COc1ccc(CN2CCNC(=O)C2CC(=O)N2CCCCO2)cc1OC (stereo not given) | 45.9% (inactive)
Cc1noc(C)c1Cn1nc(C(=O)O)c2ccccc2c1=O | 1.4% (inactive)
CCOC(=O)c1oc2ccccc2c1NC(=O)COC | -10.9% (inactive)
COC(=O)c1c(-c2ccccc2)csc1NC(=O)C1CC=CCC1C(=O)O (stereo not given) | -0.2% (inactive)
CCOC(=O)c1nn(-c2ccc(C)cc2)c(=O)c2c(N)scc12 | 61.7% (active)
COc1ccccc1NC(=S)NCc1ccco1 | -7.4% (inactive)
O=C(COc1cccc2cccnc12)Nc1ccccc1 | 5.4% (inactive)
CN(C)/C=C/C(=O)c1cc(N2CCOCC2)ccc1[N+](=O)[O-] | 55.9% (active)
C/C(=C\C(=S)Nc1ccccc1)Nc1ccc2ccccc2c1 | 60% (active)
CCNC(=S)N(Cc1ccco1)Cc1cc2cc3c(cc2[nH]c1=O)OCCO3 | 4.6% (inactive)
CCOC(=O)N1CCN(Cc2c(NC(=O)c3ccco3)sc(C)c2C)CC1 | 3.6% (inactive)
CCOc1ccc(NC(=S)Nc2cc(OC)c(Cl)cc2OC)cc1 | 24.8% (inactive)
Cc1ccc(-c2nc(CN(CC3CCC3)CC3CCCO3)c(C)o2)s1 (stereo not given) | 5.6% (inactive)
CCC(=O)N(C)/C=C1\Sc2ccccc2C1=O | 5.7% (inactive)
COc1ccccc1NC(=O)c1sc2nc(-c3ccco3)ccc2c1N | 11.5% (inactive)
CCOC(=O)N1CCC(c2nc(C)sc2C(=O)O)CC1 | 1.2% (inactive)
COc1cccc(C2NC(=O)c3ccccc3O2)c1OCc1ccccc1F (stereo not given) | 19% (inactive)
CN(C)c1ccc(/C=N/O)cc1 | 44.3% (inactive)
Nc1ccccc1Nc1ccccc1 | -26.3% (inactive)
O=C(CCc1c[nH]c2ccccc12)NCC(=O)Nc1ccc(F)c(F)c1F | -1.9% (inactive)
O=C(Nc1ccc(Cl)cc1)N(Cc1nnc2n1CCCCC2)c1ccccc1 | -8.1% (inactive)

SMILES | inhibition
O=C1C(c2ccncc2)=C(O)c2ccccc21 | -4.7% (inactive)
COc1cc(OC)c(/C=N/NC(=O)c2ccncc2)cc1Br | -19.4% (inactive)
CCOC(=O)C1CCCN(c2cc(NCCCO)c([N+](=O)[O-])c3nonc23)C1 (stereo not given) | 55.2% (active)
C[C@H]1CC[C@@]2(O[C@H](CCO)C[C@@H](O)[C@@H]2O)O1 | 12.7% (inactive)
CCN(CC)CCCNC(=O)c1cn(CC)c2ccc(S(=O)(=O)N3CCc4ccccc4C3)cc2c1=O | 0% (inactive)
CCOC(=O)N1CCN(C(=O)CS(=O)(=O)c2cn(Cc3ccccc3Cl)c3ccccc23)CC1 | 3.6% (inactive)
CC(=O)Cc1nsc(Nc2cccc(C)c2)n1 | 6.5% (inactive)
CN(CC#CC1(O)c2ccccc2-c2ccccc21)Cc1ccccc1 | 0.8% (inactive)
CC(C(=O)N1CCCc2c1c(=O)oc1ccc(O)cc21)N1CCc2ccccc2C1 (stereo not given) | 69% (active)
CCN(C(=O)CN1CCN(c2ccc(OC)cc2)CC1)c1c(N)n(Cc2ccccc2)c(=O)[nH]c1=O | 2.4% (inactive)
COc1ccc(/C=N/Nc2nnc(C)n2N)cc1OC | 67.2% (active)
COc1ccc(S(=O)(=O)NCc2cccs2)cc1 | -18.3% (inactive)
O=c1cc(N2CCOCC2)c2ccccc2o1 | 4.1% (inactive)
O=C(CN1C(=O)C2C3C=CC(C3)C2C1=O)NCc1ccco1 (stereo not given) | 57% (active)
Cn1cnc2cc(NC(=O)c3ccc(Cl)cc3)ccc21 | -16.1% (inactive)
CCOC(=O)N1CCC(NC(=O)c2ccc3c(c2)N(C)CCS3)CC1 | 55.2% (active)
Cc1sc2nc3c(C(=O)N4CCCC4)cc(C(=O)c4ccccc4O)cn3c(=O)c2c1C | 7.7% (inactive)
O=C1CN(CC(=O)Nc2cccc(Cl)c2Cl)c2ccccc2N1 | -43.6% (inactive)
O=S(=O)(Cc1ccc(Cl)cc1)NCC1CCCO1 (stereo not given) | 14.9% (inactive)
O=C(Oc1cccc2cccnc12)c1cccc(N2C(=O)C3C4CCC(C4)C3C2=O)c1 (stereo not given) | 51.9% (active)
CCOc1cc(C2CC(=O)N3CN(C4CCCCC4)CSC3=C2C#N)ccc1O (stereo not given) | 49% (inactive)
